Screening data (PubChem)
Most compounds without a hit are left out; they make up all but 2.9% or so of the library.
NadD block = blocks S. aureus nicotinate mononucleotide adenylyltransferase; purified NadD enzyme, colorimetric absorbance read-out; inhibition, % at 20 µM; 360,000 tested, 0.78% active; AID 602399; in the data active means inhibition above about 26%
APOBEC3A inh = human APOBEC3A DNA deaminase inhibition. P31941. 330,000 tested, 0.41% active. recombinant A3A, FAM/TAMRA ssDNA deamination fluorescence. inhibition, % at 20 µM. AID 493011;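 active means at least 40% inhibition at 20 µM here, with at most 30% in a related deaminase screen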;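 further: plate controls were A3A with DMSO for no effect and wells lacking A3A enzyme for full effect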
Target sequence (P31941 whole entry, looked up): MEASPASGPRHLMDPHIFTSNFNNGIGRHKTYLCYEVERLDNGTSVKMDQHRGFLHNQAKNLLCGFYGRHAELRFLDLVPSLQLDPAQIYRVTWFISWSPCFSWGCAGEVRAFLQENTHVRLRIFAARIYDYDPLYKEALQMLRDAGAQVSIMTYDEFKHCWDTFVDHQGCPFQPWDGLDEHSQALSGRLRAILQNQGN
APOBEC3G inh = blocks human APOBEC3G single-stranded DNA deamination | recombinant A3G, ssDNA deamination FAM/TAMRA fluorescence | 330,000 tested, 0.28% active | Q9HC16 | inhibition, % at 20 µM;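 active means inhibition of at least 40% at 20 µM, with no more than 30% in the related APOBEC3A deaminase screen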;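 further: plate controls were DMSO wells with A3G for no effect and wells lacking A3G enzyme for full effect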
Target sequence (Q9HC16 whole entry, looked up): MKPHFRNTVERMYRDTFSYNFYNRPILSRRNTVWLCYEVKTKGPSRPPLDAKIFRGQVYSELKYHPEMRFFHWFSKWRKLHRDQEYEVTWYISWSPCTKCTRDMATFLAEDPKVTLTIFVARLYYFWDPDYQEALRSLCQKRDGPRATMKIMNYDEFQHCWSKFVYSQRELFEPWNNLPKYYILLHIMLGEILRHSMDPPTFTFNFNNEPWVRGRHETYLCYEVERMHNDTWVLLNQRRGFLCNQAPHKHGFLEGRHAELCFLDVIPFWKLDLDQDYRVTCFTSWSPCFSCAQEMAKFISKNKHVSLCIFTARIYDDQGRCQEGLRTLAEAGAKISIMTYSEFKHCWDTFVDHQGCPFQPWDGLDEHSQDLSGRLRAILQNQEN
TAG inh = triacylglycerol accumulation inhibition | AID 651582 | H9c2 cells, Nile Red lipid (TAG) fluorescence; cells loaded with 200 µM oleic acid | 230,000 tested, 0.66% active | inhibition, % at 12.5 µM;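 active means pattern-corrected inhibition of lipid staining of at least 50% with the nuclear-stain viability signal not falling by more than 50%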;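 further: 0% = DMSO wells and 100% = triacsin C control wells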
PfG6PD inh = PfG6PD (Plasmodium falciparum) enzyme inhibition. 350,000 tested, 0.78% active. PfGluPho enzyme, NADPH resazurin-diaphorase fluorescence. inhibition, % at 20 µM;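 active means inhibition reaching at least a set limit at 20 µM in the primary screen, cut at about 59% in these data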;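 further: 0% = DMSO wells with substrate and 100% = DMSO wells lacking glucose-6-phosphate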
Cardio protect = modulators protecting cardiomyocytes from myocardial damage; H9c2 cardiomyocytes, H2O2 injury protection, ATPLite, 2 h; AID 588492; protection from H2O2 cell death, % at 20 µM; 360,000 tested, 0.63% active;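 active means compounds giving at least 50% protection of heart cells from peroxide-induced death in the single-dose screen, raw or plate-pattern-corrected value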;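 further: 0% = DMSO wells with peroxide and 100% = DMSO wells without peroxide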
* = called active by the depositor; . = no result given.

SMILES	NadD block	APOBEC3A inh	APOBEC3G inh	TAG inh	PfG6PD inh	Cardio protect
CC(=O)c1ccc(OCc2nnn(CC(=O)NS(=O)(=O)c3ccc(C)cc3)c2-c2ccccc2)cc1	3	.	.	6	.	-4
CC(C)CCN1CCN(Cc2ccc(N3CCNC3=O)cc2)CC1CCO (stereo not drawn)	-2	9	6	5	-9	7
CCOc1ccc(/C=N/NC(=O)C(O)c2ccccc2)c(O)c1 (stereo not drawn)	-3	2	-2	.	-48	52*
Cc1ccc(C)c(NC(=O)COC(=O)c2cccc(S(=O)(=O)N3CCCC3)c2)c1	2	.	.	-1	1	-4
Oc1ccc2oc3c(c2c1C=NCc1ccncc1)CCCC3	12	-1	-2	-3	-1	67*
CN(c1nc2ccccc2[nH]c1=O)C1CCCCC1	0	3	9	.	10	-9
Cc1ccc(S(=O)(=O)N2CC(O)CC2C(=O)O)cc1 (stereo not drawn)	-4	-2	-8	.	2	5
O=C1NC(=O)c2cc([N+](=O)[O-])cc3cccc1c23	-4	-5	0	.	18	55*
CC(NCc1ccc(N(C)C)cc1)C1CC2CCC1C2 (stereo not drawn)	-8	-2	0	-15	-1	6
CN1c2cccc3cccc(c23)N(C)C1c1cccs1	7	-1	-5	-8	19	-28
COc1ccc(-c2cc(=O)c3ccccc3[nH]2)cc1	0	0	-9	-76	15	56*
O=C(/C=C/c1cccc(Cl)c1)c1ccc([N+](=O)[O-])o1	-2	3	-12	95	97*	-31
COCCn1nnnc1C(C(C)C)N(Cc1cccnc1)Cc1cc2cc(OC)ccc2[nH]c1=O (stereo not drawn)	6	0	-4	6	-15	61*
COc1cc(/C=C2\SC(N)=NC2=O)ccc1OCC(=O)Nc1ccccc1C	7	-4	-3	15	2	54*
CC(C)(C)N1C(=O)Cc2c1nc(N)c1c(N)nc(N3CCCCC3CO)c(C#N)c21 (stereo not drawn)	37*	-4	-9	-10	89*	22
Cc1ccc(S(=O)(=O)/N=C/c2cc(Br)ccc2O)cc1	-22	1	-1	-1	-19	54*
COc1ccc(N2CCN(C(=O)c3cc(C)on3)CC2)cc1	-3	-1	-6	-5	-4	2
COc1ccc(C(=O)Nc2cccc(C(=O)Nc3cc(C)ccn3)c2)cc1	-3	.	.	.	2	-8
O=C(O)CC(NC(=O)c1cccc([N+](=O)[O-])c1)c1ccc2c(c1)OCO2 (stereo not drawn)	-4	-1	-5	4	7	0
CC(C)=CCc1c(O)ccc2c1OC(c1ccc(O)c(O)c1)CC2=O (stereo not drawn)	1	-3	-11	.	-1	54*
Cc1cc(NC(=O)c2cccs2)cc(-c2nc3ncccc3o2)c1O	11	0	-4	38	3	58*
COc1ccc(NC(=O)CCCc2nc3ccccc3c(=O)[nH]2)cc1Cl	1	31	6	0	19	57*
C=CCOc1c(OC)cc(/C=N/Nc2cccc(C(=O)O)c2)c(Br)c1Br	10	.	.	57*	-8	-2
Cc1cc(C)c2c(C)nn(-c3ccccc3)c2n1	-1	0	2	-12	1	-2
Cc1ccc(CNC(=O)C(c2ccccc2)c2ccccc2)cc1	-9	-1	-8	.	0	-2
SMILES	NadD block	APOBEC3A inh	APOBEC3G inh	TAG inh	PfG6PD inh	Cardio protect
NC(Cc1ccccc1)c1csc(NC(=O)c2cccc(OC(F)(F)F)c2)n1 (stereo not drawn)	5	.	.	26	.	-20
CC1CCC(NC(=O)CCS(=O)(=O)c2ccc3c(c2)oc(=O)n3C)CC1 (stereo not drawn)	-5	2	-1	.	8	1
COCC(=O)/C=C1\Sc2ccccc2N1C	0	-3	-8	.	14	-6
COc1ccc(CCNC2CC(=O)N(C3CCCCC3)C2=O)cc1OC (stereo not drawn)	-2	1	-12	6	-12	-2
COCCn1c(Cc2ccccc2)nnc1SCC(=O)NC1CCCCC1	-4	-6	-8	.	-8	-3
OC[C@@H]1CN(Cc2ccc(-c3ccccc3)cc2)C[C@H](n2cnc3c(NC4CC4)ncnc32)O1	-4	.	.	11	.	-11
CN(CC(=O)Nc1cc(S(=O)(=O)N2CCCC2)ccc1Cl)Cc1nc2ccccc2c(=O)[nH]1	-1	.	.	-9	3	0
CCN(C(=O)COC(=O)c1cc(-c2ccccc2)nc2ccc(Br)cc12)C1CCS(=O)(=O)C1 (stereo not drawn)	5	4	-3	2	1	-21
Nc1nnc(SCC(=O)c2ccccc2)s1	7	-2	-1	.	5	27
CN1CCN(c2ccc(Cl)cc2NC(=O)c2ccc([N+](=O)[O-])cc2)CC1	-7	-3	-4	17	16	4
CCOC(=O)N1CCN(C(=O)C2CCN(C(=O)c3ccccc3C)CC2)CC1	19	.	.	-15	117*	-20
CC(=O)NC(c1ccccc1)c1cc(Cl)c2cccnc2c1O (stereo not drawn)	1	-1	-6	.	11	47
O=C(Nc1ccc(Cl)c(S(=O)(=O)N2CCOCC2)c1)c1cc(-c2ccccn2)nc2ccccc12	4	6	-5	23	13	24
CC(=O)c1ccc(-c2ccc(C(=O)Nc3nc(-c4ccccn4)cs3)o2)cc1	21	-2	2	-3	36	99*
CCn1cc(C(=O)N2CCc3ccccc32)c(=O)c2cc(S(=O)(=O)N(C)C3CCCCC3)ccc21	11	2	6	.	-6	63*
COc1ccc(C2CCCCCN2C(=O)C2CCN(S(=O)(=O)c3cccc(C(C)=O)c3)CC2)cc1 (stereo not drawn)	-5	.	.	28	-1	83*
CC(C)(C)NC(=O)C(OC(=O)c1cccs1)c1ccc(F)cc1 (stereo not drawn)	-6	-3	-5	-6	-5	6
CC(=O)Nc1cc(-c2ccc(C(=O)N3CCOCC3)cc2)cn2c(-c3ccc(C(C)=O)cc3)cnc12	4	.	.	1	.	76*
COc1cccc(C(=O)Nc2cc(C)c3c(=O)oc4ccccc4c3n2)c1	-3	-4	-6	2	7	90*
N#C/C(=C\c1ccc(O)c(O)c1)C(=O)N1CCc2ccccc21	5	-1	-6	-2	-23	77*
C#CCOCCOCCOCCNc1nc(N2CCN(C(=O)CCCCCCCCCCNC(=O)[C@H](CCCCN)n3cc(C[C@@H](C)CC)nn3)CC2)nc(N2CCN(C(=O)CCCCCCCCCCNC(=O)[C@H](CCCN=C(N)N)n3cc(C[C@@H](C)CC)nn3)CC2)n1	64*	-7	-11	1	52	-20
CCOC(=O)C1=C(COC(=O)c2cc(OC)c(OC)c(OC)c2)NC(=O)NC1C (stereo not drawn)	0	0	-5	14	-6	60*
CCOCCN1CCN(c2c(CC)c(C)nc3cc(-c4cc(OC)cc(OC)c4)nn23)CC1	1	-3	-3	.	25	73*
Oc1cc(-c2ccc(N3CCCCC3)nc2)cc2cccnc12	27	-5	-11	104*	-13	25
Cc1nc(N)sc1-c1csc(Nc2cc(N(C)C)ccc2Cl)n1	42*	.	.	18	39	-18
